# Data: PubChem BioAssay (Tox21)
# Several values for one entry are separate records, joined by “and”; a condition that tells them apart may be missing. Equal entries are not always repeated. Results filed as inconclusive are left out. A call without a number means that no potency is given here. Some compounds were tested as several samples or in several runs, with calls that do not always agree. Activity calls are given as the source filed them. Calls follow the shape of the dose curve; as a rule, active = well fitted cell-killing curve with a large enough effect in the repeat runs; inconclusive = weak or mixed curves, or effect the other way; inactive = no such curve, though single readings can be large or run the other way.
# Test: qHTS assay for identifying genotoxic compounds that show differential cytotoxicity against isogenic chicken DT40 cell lines with known DNA damage response pathways - wild type cell line (AID 743012); also: nearly all actives have a fitted effect of over 60% in size
# Details: DT40 wild type chicken cells viability, CellTiter-Glo, 40 h; series mostly up to 68.4 µM
# Source text: U.S. Tox21 Program National Center for Advancing Translational Sciences [NCATS] NIH Chemical Genomics Center [NCGC] U.S. Environmental Protection Agency [EPA] National Institutes of Environmental Health Sciences [NIEHS] National Toxicology Program [NTP] U.S. Food and Drug Administration [FDA] Tox21 Assay Overview: DNA repair pathways play a critical role in cellular homeostasis by repairing DNA damage induced by endogenous processes and xenobiotics. Isogenic chicken DT40 cell lines deficient in different DNA repair pathways can be used to identify genotoxic compounds and aid in characterizing the nature of the DNA damage induced. Two DNA repair-deficient cell lines with disrupted genes, Rad54/Ku70 or Rev3, were used to screen the Tox21 10K compound library. Possible genotoxicity was based on the presence of a significant increase in cytotoxicity in one or more of the DNA repair-deficient cell lines compared to that observed in the parental DNA repair-proficient cell line. CellTiter Glo viability assay (Promega, Madison, WI) was used to measure cell viability in these cells after compound treatment. This assay includes the data from the wild type cell line.
# Tox21 Assay Protocol Summary: 300 DT40 wild type cells in 5 uL/well were dispensed into white, solid-bottom 1536-well plates using a Multidrop Combi (ThermoFisher Scientific, Waltham, MA) dispenser. After the assay plates were incubated at 37 C/5% CO2 for approximately 0.5 hour, 23 nL of compounds dissolved in DMSO, positive controls or DMSO only was transferred into the assay plate by a pintool work station (Kalypsys, San Diego, CA). The assay plates were incubated at 37 C/5% CO2 for 40 hours. After 5 uL per well of CellTiter-Glo reagent was added into each well of the assay plates, the plates were incubated for 30 min at room temperature and the luminescence intensity of the plates was measured using a ViewLux (PerkinElmer, Shelton, CT) plate reader.
# Potency is read from the fitted curve at half-maximal effect.
row,SMILES,Potency
1,O=[N+]([O-])c1cccc2ccccc12,inactive
2,C=CCc1ccc2c(c1)OCO2,inactive
3,CN(C)C(=O)Nc1ccc(Cl)cc1,inactive
4,CCN(CC)N=O,inactive
5,CCN(CC)C(=O)/C(Cl)=C(\C)OP(=O)(OC)OC,inactive
6,Oc1cc(Cl)ccc1Cl,inactive
7,NC(=S)Nc1ccccc1,inactive
8,CCCCN(CC)c1c([N+](=O)[O-])cc(C(F)(F)F)cc1[N+](=O)[O-],inactive
9,c1ccc(P(c2ccccc2)c2ccccc2)cc1,55.5 µM (active) and 61.1 µM (active)
10,NCc1cccnc1,inactive
11,CC(C)Oc1cc(-n2nc(C(C)(C)C)oc2=O)c(Cl)cc1Cl,5.45 µM (active)
12,O=C(CCl)c1ccccc1,inactive and 68.6 µM (active)
13,CCOP(=S)(OCC)O/N=C(\C#N)c1ccccc1,inactive
14,O=c1oc2ccccc2c(O)c1C(CC(O)c1ccc(-c2ccc(Br)cc2)cc1)c1ccccc1 (stereo not given),inactive
15,CN(C)c1ccc(C(=O)c2ccc(N(C)C)cc2)cc1,1.52 µM (active) and 1.37 µM (active)
16,CCCCCCCCOC(=O)c1ccccc1C(=O)OCCCCCCCC,inactive
17,CCOC(=O)C(C)OC(=O)c1cc(Oc2ccc(C(F)(F)F)cc2Cl)ccc1[N+](=O)[O-] (stereo not given),24.3 µM (active)
18,C#C[C@]1(O)CC[C@H]2[C@@H]3CCC4=CC(=O)CC[C@]4(C)[C@H]3CC[C@@]21C,inactive
19,O=C(O)C(F)(F)C(F)(F)C(F)(F)C(F)(F)C(F)(F)C(F)(F)C(F)(F)F,inactive
20,CCCCCCCCCCCOC(=O)c1ccccc1C(=O)OCCCCCCCCCCC,inactive

row,SMILES,Potency
1,CCC(C)(C)c1ccc(O)cc1,inactive and 54.5 µM (active)
2,Cc1c(COC(=O)[C@@H]2[C@H](/C=C(\Cl)C(F)(F)F)C2(C)C)cccc1-c1ccccc1,inactive
3,CCOCN(C(=O)CCl)c1c(C)cccc1CC,51.4 µM (active) and 17.2 µM (active)
4,CNC(=O)Oc1cccc2c1OC(C)(C)O2,inactive
5,Nc1ccc(Cl)c(Cl)c1,inactive
6,c1nc[nH]n1,inactive
7,Cc1cc(Cl)ccc1OCCCC(=O)O,inactive
8,c1cc(OCC2CO2)ccc1Cc1ccc(OCC2CO2)cc1 (stereo not given),13.7 µM (active)
9,O=C(NC(=O)c1c(F)cccc1F)Nc1ccc(Cl)cc1,inactive
10,COP(=O)(OC)OC,inactive
11,CC(C)(c1cc(Cl)c(O)c(Cl)c1)c1cc(Cl)c(O)c(Cl)c1,inactive
12,CC(C)N(C(=O)SCC(Cl)=C(Cl)Cl)C(C)C,61.1 µM (active)
13,N[C@@H](Cc1ccc(N(CCCl)CCCl)cc1)C(=O)O,944 nM (active) and 8.28 µM (active)
14,c1ccc(NNc2ccccc2)cc1,inactive and 30.6 µM (active)
15,Oc1cc(Cl)c(Cl)cc1Cl,inactive
16,O=[N+]([O-])c1ccc(O)c([N+](=O)[O-])c1,inactive
17,O=[N+]([O-])c1c(Cl)c(Cl)c(Cl)c(Cl)c1Cl,61.1 µM (active)
18,C#CCOS(=O)OC1CCCCC1Oc1ccc(C(C)(C)C)cc1 (stereo not given),6.12 µM (active) and 2.73 µM (active)
19,OCC(O)CO,inactive
20,Nc1ccc(-c2ccccc2)cc1,inactive and 54.5 µM (active)
